# According to PubChem BioAssay AID652106 (National Center for Advancing Translational Sciences (NCATS), 2013):
# Screen size: about 370,000 compounds; about 500 (0.14%) were called active. Another 2% or so got no clear call; they are omitted. Calls follow the shape of the dose curve; as a rule, active = well fitted activation curve with a large enough effect; inconclusive = small, poorly fitted or top-dose-only effect; inactive = no such curve, though single readings can be large or run the other way. Shown is part of a subset that was picked to be rich in actives. Entries that show only a call come without a potency.
# Test: qHTS of alpha-syn Inhibitors; also: nearly all actives have a fitted effect of over 65% in size
# Conditions: Yeast expressing alpha-synuclein, BacTiter-Glo, 24 h; Potency: growth rescue; series mostly up to 46.1 µM
# In short: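 Rescue of yeast growth: cells expressing toxic alpha-synuclein, induced in galactose at OD600 0.02, incubated with compound 24 h at 30 C. ATP luminescence quantified growth; inhibitors of toxicity appear as activators.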
# Potency is read from the fitted curve at half-maximal effect.
row,SMILES,Potency
1,O=C1OCCN1C(=O)[C@H]1[C@H](c2ccc(Cl)cc2)C(c2cccc(Cl)c2)=NN1c1ccc(Br)cc1,inactive
2,CC1(C)C=Cc2c(ccc(C(=O)/C=C/c3ccccc3)c2O)O1,inactive
3,Nc1ncnc2nnsc12,inactive
4,COc1cccc2c1C(=O)c1c(O)c3c(c(O)c1C2=O)CC(O)(C(C)=NNC(=O)c1ccc(Cl)c(Cl)c1)CC3OC1CC(N)C(O)C(C)O1 (centres undefined),28.2 µM (active)
5,O=C1COc2ccc(-c3csc(-c4ccc(Cl)cc4)n3)cc2N1,inactive
6,COc1ccc(OC)c(Nc2nc(-c3ccc(O)c(O)c3)cs2)c1,11.2 µM (active)
7,O=C(COc1ccccc1)Nc1nonc1NC(=O)COc1ccccc1,inactive
8,COc1ccc(-c2nc(=N)sn2-c2ccccc2)cc1,inactive
9,COc1ccc(CCn2c3c(c(=O)[nH]c2=S)CN(C(C)C)CN3)cc1OC,inactive
10,O=C(NC(=S)NC1CCS(=O)(=O)C1)c1cccc([N+](=O)[O-])c1 (centres undefined),inactive
11,Cc1ccc(-n2c(SCC(=O)c3ccccc3)nc3c([nH]c4ccccc43)c2=O)cc1,inactive
12,O=C(COC(=O)CSc1nnc(-c2ccc(Cl)cc2)o1)Nc1cc(Cl)cc(Cl)c1,inactive
13,CCC(=O)Nc1cccc(-c2nc3cc(C)ccc3o2)c1,inactive
14,Cc1[nH]c2ccccc2c1C(=O)C(=O)N(C)c1ccccc1,inactive
15,CN(C)C1=C2C=CC=CC2/C(=C2/C=Cc3ccccc32)C=C1 (centres undefined),inactive
16,Cc1ccc(C)c(NC(=S)NCC(c2cccnc2)N2CCOCC2)c1 (centres undefined),inactive
17,CN(C)c1ccc(/C=N\Nc2ccc([N+](=O)[O-])cc2[N+](=O)[O-])cc1Cl,inactive
18,Oc1ccccc1-c1nc2ccc(Cl)cn2c1Nc1ccc2c(c1)OCCO2,inactive
19,CN(Cc1ccccc1)c1ccc(/C=C/c2ccnc3ccccc23)cc1,inactive
20,O=C(O)c1c(Br)c(Br)c(Br)c(Br)c1C1c2ccc(O)cc2Oc2cc(O)ccc21,inactive
21,O=C(Nc1ccccc1C(F)(F)F)c1nc(S(=O)(=O)Cc2ccccc2F)ncc1Cl,inactive
22,COc1cccc(C(=O)c2sc3nc(-c4ccccc4)cc(C(F)(F)F)c3c2N)c1,inactive

row,SMILES,Potency
1,C=C1C=C(C)n2ncc(C(=O)Nc3ccccc3O)c2N1,inactive
2,COc1cc2nc(Cl)nc(NC3CC3)c2cc1OC,inactive
3,Cc1ccc2ccc3c(c2n1)NS(=O)(=O)c1ccccc1-3,inactive
4,O=C1OCCN1C(=O)[C@H]1[C@H](c2ccccc2)C(c2ccc(F)cc2)=NN1c1ccccc1,inactive
5,COc1ccc(CN2CCc3nc(Nc4ccccc4)ncc3C2)c(OC)c1OC,inactive
6,O=[N+]([O-])c1ccc2c(c1)Nc1nc3ccccc3nc1N2,3.55 µM (active)
7,COc1ccc(C(C)(O)c2nc(-c3cc(F)cc(F)c3)cs2)cc1 (centres undefined),inactive
8,COc1ccc(-c2c(C)c3ccc(O)c(CN4CCCC4)c3oc2=O)cc1OC,inactive
9,CC1(C)CC(=O)c2cc(C(=O)NCc3ccccc3)c(=O)[nH]c2C1,inactive
10,CC(=O)c1c(Nc2ccccc2)sc(C(=O)c2ccccc2)c1C,inactive
11,Cc1c(NS(=O)(=O)c2ccc(Cl)cc2)c(=O)n(-c2ccccc2)n1C,inactive
12,S=c1[nH]c(=S)c2n[nH]nc2[nH]1,inactive
13,CCN1CCN(C(=O)C2(NC(=O)Nc3cccc(F)c3)CCCCC2)CC1,inactive
14,Cc1nn(-c2ccc(F)cc2)c(-n2cccc2)c1C(=O)N1CCN(c2ccccc2)CC1,inactive
15,O=C(COc1ccccc1C(=O)Nc1ccccc1)Nc1cccc(F)c1,inactive
16,CN(C)c1ccc(C=Nc2ccc(/C=C/c3ccnc4ccccc34)cc2)cc1,inactive
17,C(=Nc1ccc(/C=C/c2ccnc3ccccc23)cc1)c1cc2c3c(c1)CCCN3CCC2,inactive
18,Oc1ccc(Cl)cc1C1C=C(c2ccc3c(c2)OCO3)NC(c2ccc(F)c(Br)c2)N1 (centres undefined),inactive
19,CCc1ccc(NC(=O)CCS(=O)(=O)c2cc3c(cc2Cl)NC(=O)CO3)cc1,inactive
20,C=COC(=O)N1CCN(/[N+]([O-])=N/Oc2ccc([N+](=O)[O-])cc2[N+](=O)[O-])CC1,inactive
21,CCN1CCN(c2nc(Nc3cc(OC)ccc3OC)nc(Nc3cc(OC)ccc3OC)n2)CC1,inactive
22,OC(CBr)CN1CCCCC1 (centres undefined),inactive

row,SMILES,Potency
1,Nc1ccc(/C=C/c2ccnc3ccccc23)c([N+](=O)[O-])c1,inactive
2,CCOC(=O)Cn1c(=O)n(C2CCCCC2)c2nc(-c3cccc(OC)c3)nc(C(N)=O)c21,inactive
3,COc1ccc(CC(=O)Nc2nnc3n2CCS3)cc1OC,inactive
4,CCOc1n[nH]c(-c2ccccc2)n1,inactive
5,Cc1ccc(CCNC(=O)c2ccc(CNS(=O)(=O)c3ccc(C)cc3)cc2)cc1,inactive
6,C/C=C/NNC(=O)Cc1ccc(OC)cc1,inactive
7,COc1ccc(/C=C/c2ccccn2)cc1OC,inactive
8,O=[N+]([O-])c1ccc(/C=C/c2ccc3cccnc3c2)cc1,inactive
9,Cc1cccc(-n2ccnc2SCC(=O)Nc2cc(C(F)(F)F)ccc2Cl)c1,inactive
10,Cc1cccc(-c2nnc(SC(C)C(=O)Nc3ccccc3)n2C)c1 (centres undefined),inactive
11,COc1ccc(C(O)c2nc(-c3ccc4c(c3)OCO4)cs2)cc1 (centres undefined),22.4 µM (active)
12,CC1CCN(S(=O)(=O)c2ccc3c(c2)N(CC(=O)NCc2ccccc2Cl)C(=O)CO3)CC1,inactive
13,O=C(Nc1nnc(C2COc3ccccc3O2)o1)c1ccc(F)cc1 (centres undefined),17.8 µM (active)
14,COc1ccc(/C=C/c2ccnc3ccccc23)cc1OC,inactive
15,CN1CCN(/[N+]([O-])=N/Oc2ccc([N+](=O)[O-])cc2[N+](=O)[O-])CC1,inactive
16,O=C(CSc1ccccc1)Nc1cccc(S(=O)(=O)N2CCOCC2)c1,inactive
17,CC1(C)CCc2cc(S(=O)(=O)N3CCN(c4nc(-c5cccs5)nc5ccccc45)CC3)ccc2O1,inactive
18,SCc1nc2ccc(Cl)cc2[nH]1,inactive
19,O=C(Nc1ccc(Cl)cc1)c1cnn2c1NC(=C1CC1)C=C2C(F)F,inactive
20,COc1ccc(-c2ccc(CN3C(CC(C)C)C(=O)N(Cc4cn(CC5CCCCC5)nn4)CCS3(=O)=O)cc2)cn1 (centres undefined),inactive
